An excerpt weighted towards active compounds, which were near 0.47% of everything screened.
UDG counter = Primary qHTS assay for inhibitors of Activation Induced Cytidine Deaminase (AID): UDG Counterscreen signal; Potency, µM (highest dose often 115 µM), without a hit: at the highest dose activity change, negative = inhibition, hits mostly inhibitors; 0.14% of 91,000 active; FRET deamination/UDG coupled assay, UDG read, 4 h; Uracil-DNA glycosylase; AID 1347430, 2020; further: nearly all actives have a fitted effect of over 65% in size
AID inh = Primary qHTS assay for inhibitors of Activation Induced Cytidine Deaminase (AID): AID signal | Single-stranded DNA cytosine deaminase (Homo sapiens), Q9GZX7 | AID deamination FRET fluorescence, UDG-coupled, 4 h | Potency, µM (titrated, usually from 115 µM), actives largely listed as inhibitors | 0.32% of 91,000 active | AID 1347428, 2020; further: nearly all actives have a fitted effect of over 25% in size
Target sequence (Q9GZX7 whole entry, looked up): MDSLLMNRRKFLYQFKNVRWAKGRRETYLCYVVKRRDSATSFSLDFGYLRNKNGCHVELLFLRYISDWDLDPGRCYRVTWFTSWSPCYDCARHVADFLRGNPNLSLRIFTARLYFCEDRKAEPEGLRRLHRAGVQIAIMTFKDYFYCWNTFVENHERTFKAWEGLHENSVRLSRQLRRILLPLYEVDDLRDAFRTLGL
Active calls of the source: *; i = inactive; ? = inconclusive. The call rests on the fitted dose curve; in most records, active means well fitted curve in the direction sought with a large enough effect; inconclusive means small, poorly fitted or top-dose-only effect, or another doubt; inactive means no such curve, though single readings can be large; an effect the other way counts as inactive or inconclusive. On the % scale 0 is the no-effect control and ±100 the full control effect; potency means the concentration at half of the fitted maximal effect.

SMILES	UDG counter	AID inh
Cc1ccc(Nc2c(-c3c[nH]c4ccccc34)nc3cc(C)ccn23)cc1	79µM*	?
COc1cc(/C=C(\C#N)c2ccc(Cl)cc2)c(Br)cc1OCc1ccccc1	-15%	i
COc1ccc(CNc2oc(/C=C/c3cccc(OC)c3)nc2C#N)cc1	89µM*	i
COc1ccc2c(c1)Cc1sc(NC(=O)c3ccc(Cl)cc3)nc1-2	-12%	32µM*
CC(C)N(CCNC(=O)C(c1ccccc1)c1ccccc1)C(C)C	-1%	i
Cc1cccc(-n2nnnc2SCc2cc(=O)oc3cc(O)ccc23)c1	-2%	i
CCCCNC(=O)C1CCCN(Cc2nc(-c3ccc(Cl)cc3)oc2C)C1 (stereo unspecified)	?	i
Cc1ccc(Cl)cc1N(C)C(=O)c1cnc(N2CCOCC2)c2ccccc12	51%	i
COc1ccccc1NC(=O)CSC1=Nc2ccccc2C2=NC(CC(=O)NCCc3ccccc3)C(=O)N12 (stereo unspecified)	-9%	i
CC(Oc1ccccc1C(N)=O)C(=O)Nc1ccccc1C(F)(F)F (stereo unspecified)	6%	i
Cc1ccnc(SCc2ccc(F)cc2)n1	3%	i
N#CC(C(=O)CCc1ccccc1)C(=O)NCc1ccccc1 (stereo unspecified)	3%	i
COc1ccc(CNC(=O)CCC(=O)N2CC3CCCN3c3ccccc32)c(OC)c1 (stereo unspecified)	-5%	i
COc1ccc(-c2noc(N3CCC(C(=O)N(C)c4cc(Cl)ccc4OC)CC3)n2)cc1	-14%	79µM*
Cc1nc(-c2ccc(F)cc2)sc1CCNC(=O)c1ccc(C(C)(C)C)cc1	-13%	16µM*
CC(C)(C)c1ccc(-c2nc(SCCCOc3ccccc3)n3[nH]c(=O)cc3n2)cc1	-16%	79µM*
COc1ccc(CCN2CCC(CNC(=O)c3cnn(-c4ccccc4)c3C3CCN(C(=O)OC(C)(C)C)CC3)CC2)cc1	43%	?
Cc1ccc(C(=O)Nc2ccc(S(=O)(=O)O)c3cc(S(=O)(=O)O)cc(S(=O)(=O)O)c23)cc1NC(=O)c1cccc(NC(=O)Nc2cccc(C(=O)Nc3cc(C(=O)Nc4ccc(S(=O)(=O)O)c5cc(S(=O)(=O)O)cc(S(=O)(=O)O)c45)ccc3C)c2)c1	8%	7.1µM*
CCCCCOc1ccc(/C=C(/C#N)c2nc3ccccc3[nH]2)cc1OC	0%	i
Cc1cccc(C)c1OCCCCn1c(C2CC(=O)N(c3ccc(F)cc3)C2)nc2ccccc21 (stereo unspecified)	79µM*	?
COc1cccc(C2CC(=O)Nc3nc(N)sc32)c1OCC(C)C (stereo unspecified)	-13%	40µM*
COc1cc(/C=C/C(=O)c2ccccc2OC)ccc1OC(F)F	-2%	i
CCOc1ccc(C(=O)Nc2ccc3nc(N(CC)CC)cc(C)c3c2)cc1	-7%	i
COc1ccccc1C(=O)Nc1ccc2nc(N3CCC(C)CC3)cc(C)c2c1	-18%	?
COc1ccc(-c2noc(CSc3nnc(-c4ccccc4)n3C)n2)cc1	-24%	i
SMILES	UDG counter	AID inh
Cc1nc2nc(NC(=O)c3ccc(C(C)(C)C)cc3)[nH]n2c(=O)c1Cl	5%	32µM*
Cc1ccc(Cl)cc1N1CCN(C(=O)c2cc3ccc4cccnc4c3[nH]2)CC1	-12%	22µM*
O=C1c2ccccc2C(=O)c2c(NCCc3ccc(O)cc3)ccc(NCCc3ccc(O)cc3)c21	-27%	?
COc1ccc(N(C(=O)c2ccccc2C)S(=O)(=O)c2ccc(C)cc2)cc1	79µM*	?
COc1ccc(NC(=O)CCS(=O)(=O)c2nc(-c3cccs3)cc(C(F)(F)F)n2)cc1	-7%	i
O=C1OCCC1Sc1ccc2c(c1)OCCO2 (stereo unspecified)	-12%	i
COc1ccc(N2CCN(C(=O)C3CCN(Cc4nc(-c5ccc(Cl)cc5)oc4C)CC3)CC2)cc1	-7%	i
CCOc1cc(CNc2ccc(O)cc2)ccc1OCc1ccc(Cl)cc1	-7%	?
Cc1ccc(C)c(N2CCN(C(=O)C3CCN(Cc4nc(-c5cccc(Cl)c5)oc4C)CC3)CC2)c1	89µM*	i
Cc1oc(-c2ccc(Cl)cc2)nc1CN1CCCC(C(=O)NCc2ccccc2)C1 (stereo unspecified)	89µM*	i
Cc1ccc(-n2c(SCc3nc(-c4ccc(Cl)cc4)no3)nnc2-c2ccncc2)cc1	?	35µM*
Cc1cc(Cl)ccc1OCCCc1n[nH]c(=S)n1Cc1ccco1	1%	i
COc1ccc(NC(=O)CN(Cc2ccccc2)S(=O)(=O)c2ccc(C)cc2)cc1Cl	89µM*	i
N#Cc1nc(-c2ccccc2F)oc1N1CCCCCC1	-6%	i
C=Cc1ccc(CSc2nc(-c3ccccc3C)nc3c2Cc2c(CO)cnc(C)c2O3)cc1	-8%	45µM*
COc1ccccc1Cc1nc2ccccc2nc1SCC(=O)N1CCc2ccccc21	0%	i
Cc1ccc(CN2CCC(CNc3ncnc4onc(-c5ccc(Cl)cc5)c34)CC2)cc1	2%	i
CC(C)C(NC(=O)Cc1ccccc1)C(=O)N1CCCC1 (stereo unspecified)	10%	i
O=C(Nc1ccon1)c1sc2cccc(Br)c2c1Cl	-1%	i
CCc1ccc(Nc2nnc(-n3nc(C)cc3C)c3ccccc23)cc1	30%	i
COc1cc(OC)c(OC)cc1CN1CCCC(C(=O)N2CCCCCC2)C1 (stereo unspecified)	?	i
CCOc1ccc(S(=O)(=O)Nc2nc3ccccc3nc2Nc2ccc(OC)cc2)cc1	-1%	?
NNc1ccc(S(=O)(=O)O)cc1	-4%	i
CCCCCCCc1ccc(C(=O)Nc2ccccc2C)cc1	-4%	i
Cc1ccc(-c2ccc(C=C(C#N)C#N)n2C)cc1	1%	i
SMILES	UDG counter	AID inh
Cc1cc2nc(SCC(=O)Nc3cc(C(F)(F)F)ccc3Cl)[nH]c(=O)c2[nH]1	-2%	i
C/C(=N/NC(=S)NC(C)C)c1ccc(C2CCCCC2)cc1	-8%	i
N[n+]1cccc2ccccc21	1µM*	i
C=Cc1ccc(CSc2nc(-c3ccc(C)cc3)nc3c2Cc2c(CO)cnc(C)c2O3)cc1	6%	32µM*
COc1ccc(N2CCN(C(=O)c3cc4c(-c5ccccc5F)nn(C)c4s3)CC2)cc1	-10%	?
CSc1ccccc1NC(=O)c1ccccc1SC	-6%	i
CCN(CC)C(=O)c1sc2c(c1C)c(=O)n(-c1ccc(Cl)c(Cl)c1)c(=O)n2Cc1cc(=O)n2ccccc2n1	?	89µM*
O=C(C1CC1)N(Cc1ccc2c(c1)CN(S(=O)(=O)c1ccc(F)c(F)c1)CCO2)c1ccccc1	89µM*	?
CC(=O)c1c(C)[nH]c(C(=O)C(C)Cl)c1C (stereo unspecified)	-5%	i

Screening results deposited in PubChem by National Center for Advancing Translational Sciences (NCATS).
